Measured values published in article PMC7862700, “An all-to-all approach to the identification of sequence-specific readers for epigenetic DNA modifications on cytosine”.

Experiments:
Assay in all cases: DAPPL (digital affinity profiling via proximity ligation, sequencing); 10 mM Tris-HCl pH 7.5, 50 mM NaCl, 1 mM DTT, 4% glycerol, room temperature, 30 min; GST-TFs on glutathione beads, 16-mer random dsDNA library, 0.1% formaldehyde crosslink after washing; high values mean tight binding
Details in all cases: protein: recombinant; tags: N-terminal GST; dsDNA, one strand shown
[1] = target: T1, GABPA (Homo sapiens, UniProt Q06546 1-454)
T1 sequence: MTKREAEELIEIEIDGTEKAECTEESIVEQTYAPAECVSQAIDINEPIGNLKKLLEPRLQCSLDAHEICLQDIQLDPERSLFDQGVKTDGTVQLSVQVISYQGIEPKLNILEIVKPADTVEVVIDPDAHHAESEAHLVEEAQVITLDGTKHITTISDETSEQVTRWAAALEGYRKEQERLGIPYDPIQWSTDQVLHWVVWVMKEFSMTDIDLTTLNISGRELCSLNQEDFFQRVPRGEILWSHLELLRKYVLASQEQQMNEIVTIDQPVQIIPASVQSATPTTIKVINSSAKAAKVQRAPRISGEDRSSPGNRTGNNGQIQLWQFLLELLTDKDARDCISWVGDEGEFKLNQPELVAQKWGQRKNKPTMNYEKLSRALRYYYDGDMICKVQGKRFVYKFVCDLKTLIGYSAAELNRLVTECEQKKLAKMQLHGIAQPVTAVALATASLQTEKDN
How it was run: (§1)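 A tag-only sample was pooled with DNA-barcoded human transcription factors that had been expressed in yeast as GST fusions and captured on glutathione beads. The pools were incubated for 30 min at room temperature with 200 nmole of a random double-stranded 16-mer DNA library in Tris/NaCl/DTT/glycerol buffer, then washed, crosslinked with 0.1% formaldehyde, proximity-ligated (BsaI/T4 ligase, 1 h, 37 °C), PCR-amplified and sequenced on an Illumina NextSeq500. Binding signal is each hexamer's read frequency for a factor divided by its frequency for the tag-only sample.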

[2] = target: SPIB (Homo sapiens, UniProt Q01892 1-262)
SPIB, sequence (Q01892 whole entry): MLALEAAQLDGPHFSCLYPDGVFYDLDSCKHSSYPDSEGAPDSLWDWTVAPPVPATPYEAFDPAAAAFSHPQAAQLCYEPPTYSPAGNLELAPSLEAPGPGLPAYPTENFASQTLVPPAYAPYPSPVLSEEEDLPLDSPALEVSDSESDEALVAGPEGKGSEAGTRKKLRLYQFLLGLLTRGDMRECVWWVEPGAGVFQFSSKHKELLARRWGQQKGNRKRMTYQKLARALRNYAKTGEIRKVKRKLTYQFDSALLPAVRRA
How it was run: as §1

[3] = target: ETV5 (Homo sapiens, UniProt P41161 1-510)
ETV5, sequence (P41161 whole entry): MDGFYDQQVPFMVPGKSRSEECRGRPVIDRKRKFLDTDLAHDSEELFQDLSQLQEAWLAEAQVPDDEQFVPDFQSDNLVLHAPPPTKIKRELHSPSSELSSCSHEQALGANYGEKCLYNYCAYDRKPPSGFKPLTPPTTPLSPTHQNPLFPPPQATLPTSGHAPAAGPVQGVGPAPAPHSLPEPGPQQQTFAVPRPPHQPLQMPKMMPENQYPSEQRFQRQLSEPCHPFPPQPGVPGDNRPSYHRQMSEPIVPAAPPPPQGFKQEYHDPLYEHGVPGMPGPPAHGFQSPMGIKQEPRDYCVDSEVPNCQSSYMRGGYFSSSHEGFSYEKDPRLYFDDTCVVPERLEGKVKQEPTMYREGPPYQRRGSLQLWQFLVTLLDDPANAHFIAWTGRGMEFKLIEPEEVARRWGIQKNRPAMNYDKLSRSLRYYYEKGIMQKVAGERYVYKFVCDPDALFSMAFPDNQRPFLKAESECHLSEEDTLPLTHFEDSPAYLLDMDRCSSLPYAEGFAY
How it was run: as §1

[4] = target: ELF4 (Homo sapiens, UniProt Q99607 1-663)
ELF4, sequence (Q99607 whole entry): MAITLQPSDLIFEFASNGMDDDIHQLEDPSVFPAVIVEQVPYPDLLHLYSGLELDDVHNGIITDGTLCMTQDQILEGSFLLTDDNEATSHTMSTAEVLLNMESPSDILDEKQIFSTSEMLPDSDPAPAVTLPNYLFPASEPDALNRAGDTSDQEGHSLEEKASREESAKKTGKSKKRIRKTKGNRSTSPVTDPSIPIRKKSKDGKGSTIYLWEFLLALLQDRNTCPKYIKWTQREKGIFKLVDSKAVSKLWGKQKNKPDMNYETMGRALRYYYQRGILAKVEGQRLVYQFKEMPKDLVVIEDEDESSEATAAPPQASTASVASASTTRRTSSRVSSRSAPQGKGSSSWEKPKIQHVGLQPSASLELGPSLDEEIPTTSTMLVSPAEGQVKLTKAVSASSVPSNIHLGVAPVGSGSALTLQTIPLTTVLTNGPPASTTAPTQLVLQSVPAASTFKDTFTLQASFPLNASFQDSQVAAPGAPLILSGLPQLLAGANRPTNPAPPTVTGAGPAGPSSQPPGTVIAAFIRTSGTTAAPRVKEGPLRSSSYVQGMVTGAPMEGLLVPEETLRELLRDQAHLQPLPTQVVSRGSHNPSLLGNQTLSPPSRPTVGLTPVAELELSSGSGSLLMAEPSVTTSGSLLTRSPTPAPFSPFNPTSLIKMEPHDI
How it was run: as §1

[5] = target: T2, ELK4 (Homo sapiens, UniProt P28324-2 1-405)
T2 sequence: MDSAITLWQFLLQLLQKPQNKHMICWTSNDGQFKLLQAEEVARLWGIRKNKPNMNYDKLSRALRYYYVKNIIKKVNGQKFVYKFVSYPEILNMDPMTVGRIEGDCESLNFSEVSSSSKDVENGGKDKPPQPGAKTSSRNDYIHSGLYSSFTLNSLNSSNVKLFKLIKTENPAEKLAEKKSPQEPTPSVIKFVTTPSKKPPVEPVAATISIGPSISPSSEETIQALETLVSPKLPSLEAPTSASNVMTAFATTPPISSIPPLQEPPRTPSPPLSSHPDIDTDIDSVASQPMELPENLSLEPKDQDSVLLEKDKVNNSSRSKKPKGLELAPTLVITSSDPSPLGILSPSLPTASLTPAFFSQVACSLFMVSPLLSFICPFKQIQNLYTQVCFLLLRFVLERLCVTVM
How it was run: as §1

[6] = target: T3, ETV2 (Homo sapiens, UniProt O00321 1-342)
T3 sequence: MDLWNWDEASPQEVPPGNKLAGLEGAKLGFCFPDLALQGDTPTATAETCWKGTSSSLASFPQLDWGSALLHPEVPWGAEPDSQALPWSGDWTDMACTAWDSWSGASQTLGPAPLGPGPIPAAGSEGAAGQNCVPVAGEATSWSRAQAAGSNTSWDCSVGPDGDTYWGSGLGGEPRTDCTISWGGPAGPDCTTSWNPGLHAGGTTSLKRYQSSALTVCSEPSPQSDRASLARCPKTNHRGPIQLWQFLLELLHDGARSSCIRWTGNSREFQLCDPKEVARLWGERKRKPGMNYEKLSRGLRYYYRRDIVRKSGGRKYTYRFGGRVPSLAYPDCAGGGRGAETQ
How it was run: as §1

[7] = target: T4, ETV3L (Homo sapiens, UniProt Q6ZN32 1-361)
T4 sequence: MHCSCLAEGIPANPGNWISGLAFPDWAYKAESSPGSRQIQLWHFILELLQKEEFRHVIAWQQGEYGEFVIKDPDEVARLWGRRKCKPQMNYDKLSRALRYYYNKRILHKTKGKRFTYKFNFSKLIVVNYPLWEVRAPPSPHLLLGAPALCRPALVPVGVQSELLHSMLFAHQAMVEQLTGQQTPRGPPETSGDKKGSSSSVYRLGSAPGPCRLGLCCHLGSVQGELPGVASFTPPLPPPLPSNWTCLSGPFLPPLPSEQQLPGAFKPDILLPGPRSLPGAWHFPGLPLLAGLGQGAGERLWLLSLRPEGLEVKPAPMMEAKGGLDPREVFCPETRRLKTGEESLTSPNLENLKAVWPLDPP
How it was run: as §1

[8] = target: T5, ETV7 (Homo sapiens, UniProt Q9Y603 1-341)
T5 sequence: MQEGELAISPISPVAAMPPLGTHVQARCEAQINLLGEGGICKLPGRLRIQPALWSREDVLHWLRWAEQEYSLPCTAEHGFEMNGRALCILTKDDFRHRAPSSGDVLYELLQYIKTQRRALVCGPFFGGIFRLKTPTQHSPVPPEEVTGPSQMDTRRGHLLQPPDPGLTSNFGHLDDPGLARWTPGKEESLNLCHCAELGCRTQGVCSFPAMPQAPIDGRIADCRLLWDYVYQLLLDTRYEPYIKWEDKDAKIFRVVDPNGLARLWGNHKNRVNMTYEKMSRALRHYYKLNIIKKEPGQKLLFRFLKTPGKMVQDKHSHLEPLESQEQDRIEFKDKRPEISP
How it was run: as §1

[9] = target: ETV6 (Homo sapiens, UniProt P41212 1-452)
ETV6, sequence (P41212 whole entry): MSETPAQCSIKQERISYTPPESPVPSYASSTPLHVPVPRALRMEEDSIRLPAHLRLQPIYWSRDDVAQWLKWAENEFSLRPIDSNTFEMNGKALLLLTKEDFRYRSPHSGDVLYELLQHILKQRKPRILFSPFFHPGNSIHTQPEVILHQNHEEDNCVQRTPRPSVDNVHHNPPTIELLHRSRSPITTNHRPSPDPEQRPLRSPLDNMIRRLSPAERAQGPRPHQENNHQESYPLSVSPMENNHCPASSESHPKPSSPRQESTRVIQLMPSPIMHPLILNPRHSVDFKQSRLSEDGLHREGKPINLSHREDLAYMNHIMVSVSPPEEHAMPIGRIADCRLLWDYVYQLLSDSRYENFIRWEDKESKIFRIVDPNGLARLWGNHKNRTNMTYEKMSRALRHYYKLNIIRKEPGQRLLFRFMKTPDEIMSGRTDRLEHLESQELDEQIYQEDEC
How it was run: as §1

[10] = target: T6, ELK1 (Homo sapiens, UniProt P19419 1-428)
T6 sequence: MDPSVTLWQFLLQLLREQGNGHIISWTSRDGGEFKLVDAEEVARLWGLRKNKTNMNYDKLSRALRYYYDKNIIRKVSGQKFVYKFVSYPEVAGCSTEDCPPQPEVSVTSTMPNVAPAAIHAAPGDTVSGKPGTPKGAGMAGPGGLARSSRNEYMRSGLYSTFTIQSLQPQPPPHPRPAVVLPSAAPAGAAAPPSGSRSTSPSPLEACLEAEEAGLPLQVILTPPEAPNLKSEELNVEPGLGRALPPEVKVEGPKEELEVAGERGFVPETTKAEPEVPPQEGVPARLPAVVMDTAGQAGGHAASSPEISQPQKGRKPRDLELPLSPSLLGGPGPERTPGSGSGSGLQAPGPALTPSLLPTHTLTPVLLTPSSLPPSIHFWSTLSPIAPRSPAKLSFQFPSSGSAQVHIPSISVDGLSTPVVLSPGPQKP
How it was run: as §1

[11] = target: T7, ERG (Homo sapiens, UniProt P11308 1-479)
T7 sequence: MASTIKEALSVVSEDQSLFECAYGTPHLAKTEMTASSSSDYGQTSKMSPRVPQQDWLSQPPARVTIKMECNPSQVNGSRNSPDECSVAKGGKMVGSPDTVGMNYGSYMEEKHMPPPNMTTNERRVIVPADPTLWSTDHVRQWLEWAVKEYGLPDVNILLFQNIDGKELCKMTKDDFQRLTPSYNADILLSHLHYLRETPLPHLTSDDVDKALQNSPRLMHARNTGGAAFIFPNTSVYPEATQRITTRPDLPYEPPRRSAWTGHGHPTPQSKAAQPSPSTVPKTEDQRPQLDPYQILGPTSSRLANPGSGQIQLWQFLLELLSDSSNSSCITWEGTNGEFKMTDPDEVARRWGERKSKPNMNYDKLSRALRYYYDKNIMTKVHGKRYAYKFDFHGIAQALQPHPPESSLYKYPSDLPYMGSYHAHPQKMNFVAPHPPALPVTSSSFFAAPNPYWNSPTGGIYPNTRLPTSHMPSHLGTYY
How it was run: as §1

[12] = target: ELF1 (Homo sapiens, UniProt P32519 1-619)
ELF1, sequence (P32519 whole entry): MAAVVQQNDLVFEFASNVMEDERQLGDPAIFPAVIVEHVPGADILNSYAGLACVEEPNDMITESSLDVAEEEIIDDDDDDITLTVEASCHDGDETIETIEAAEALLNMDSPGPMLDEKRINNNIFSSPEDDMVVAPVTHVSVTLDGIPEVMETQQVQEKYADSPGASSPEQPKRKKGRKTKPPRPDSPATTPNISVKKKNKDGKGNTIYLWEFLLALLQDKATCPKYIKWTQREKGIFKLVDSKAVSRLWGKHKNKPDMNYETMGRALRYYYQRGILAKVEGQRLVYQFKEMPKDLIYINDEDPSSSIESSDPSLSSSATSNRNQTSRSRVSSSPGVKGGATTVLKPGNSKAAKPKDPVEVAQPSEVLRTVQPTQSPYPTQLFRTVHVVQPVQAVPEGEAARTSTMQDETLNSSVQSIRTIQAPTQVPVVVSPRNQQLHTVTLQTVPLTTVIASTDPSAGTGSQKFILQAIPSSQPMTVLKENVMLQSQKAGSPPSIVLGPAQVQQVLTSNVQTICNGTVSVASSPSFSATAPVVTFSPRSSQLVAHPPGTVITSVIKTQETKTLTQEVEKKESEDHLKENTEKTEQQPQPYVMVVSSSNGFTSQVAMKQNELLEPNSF
How it was run: as §1

[13] = target: T8, EHF (Homo sapiens, UniProt Q9NZC4 1-300)
T8 sequence: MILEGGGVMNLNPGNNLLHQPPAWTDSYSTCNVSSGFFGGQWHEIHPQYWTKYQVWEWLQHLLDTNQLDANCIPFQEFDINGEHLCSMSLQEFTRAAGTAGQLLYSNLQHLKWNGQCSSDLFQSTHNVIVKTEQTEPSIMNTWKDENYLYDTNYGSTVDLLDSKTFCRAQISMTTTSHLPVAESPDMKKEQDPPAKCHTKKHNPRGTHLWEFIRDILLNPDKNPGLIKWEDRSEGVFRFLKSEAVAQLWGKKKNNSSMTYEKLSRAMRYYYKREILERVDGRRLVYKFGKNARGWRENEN
How it was run: as §1

[14] = target: T9, FEV (Homo sapiens, UniProt Q99581 1-238)
T9 sequence: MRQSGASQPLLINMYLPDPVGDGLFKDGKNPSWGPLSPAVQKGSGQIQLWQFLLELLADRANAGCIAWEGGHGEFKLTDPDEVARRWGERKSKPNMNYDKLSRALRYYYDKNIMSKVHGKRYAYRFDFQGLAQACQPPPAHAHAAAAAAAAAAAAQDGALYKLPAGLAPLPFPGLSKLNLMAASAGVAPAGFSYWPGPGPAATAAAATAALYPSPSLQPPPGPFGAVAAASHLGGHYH
How it was run: as §1

[15] = target: T10, ELF3 (Homo sapiens, UniProt P78545 1-371)
T10 sequence: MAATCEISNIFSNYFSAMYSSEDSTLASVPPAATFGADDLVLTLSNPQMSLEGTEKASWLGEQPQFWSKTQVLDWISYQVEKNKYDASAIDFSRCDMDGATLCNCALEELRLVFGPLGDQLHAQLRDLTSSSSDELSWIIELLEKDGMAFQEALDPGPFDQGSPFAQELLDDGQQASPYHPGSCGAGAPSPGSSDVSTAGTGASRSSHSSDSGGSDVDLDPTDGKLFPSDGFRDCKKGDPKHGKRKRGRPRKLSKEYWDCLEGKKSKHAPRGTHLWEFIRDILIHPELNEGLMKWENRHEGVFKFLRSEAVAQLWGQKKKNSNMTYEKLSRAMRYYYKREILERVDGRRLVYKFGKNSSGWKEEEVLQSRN
How it was run: as §1

[16] = target: ETV1 (Homo sapiens, UniProt P50549 1-477)
ETV1, sequence (P50549 whole entry): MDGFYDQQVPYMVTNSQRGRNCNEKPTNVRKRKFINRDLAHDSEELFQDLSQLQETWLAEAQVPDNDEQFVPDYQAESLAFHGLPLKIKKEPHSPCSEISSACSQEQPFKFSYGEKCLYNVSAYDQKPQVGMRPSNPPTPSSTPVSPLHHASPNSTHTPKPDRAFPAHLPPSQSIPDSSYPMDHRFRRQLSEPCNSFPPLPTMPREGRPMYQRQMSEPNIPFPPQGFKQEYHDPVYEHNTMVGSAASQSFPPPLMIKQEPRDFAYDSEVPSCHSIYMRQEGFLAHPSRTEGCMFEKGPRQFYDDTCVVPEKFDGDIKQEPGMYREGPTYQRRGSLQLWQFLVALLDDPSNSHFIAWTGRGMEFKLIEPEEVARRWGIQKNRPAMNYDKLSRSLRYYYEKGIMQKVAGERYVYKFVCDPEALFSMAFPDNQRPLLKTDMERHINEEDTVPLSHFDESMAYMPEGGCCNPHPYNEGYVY
How it was run: as §1

[17] = target: T11, ETS2 (Homo sapiens, UniProt P15036 1-469)
T11 sequence: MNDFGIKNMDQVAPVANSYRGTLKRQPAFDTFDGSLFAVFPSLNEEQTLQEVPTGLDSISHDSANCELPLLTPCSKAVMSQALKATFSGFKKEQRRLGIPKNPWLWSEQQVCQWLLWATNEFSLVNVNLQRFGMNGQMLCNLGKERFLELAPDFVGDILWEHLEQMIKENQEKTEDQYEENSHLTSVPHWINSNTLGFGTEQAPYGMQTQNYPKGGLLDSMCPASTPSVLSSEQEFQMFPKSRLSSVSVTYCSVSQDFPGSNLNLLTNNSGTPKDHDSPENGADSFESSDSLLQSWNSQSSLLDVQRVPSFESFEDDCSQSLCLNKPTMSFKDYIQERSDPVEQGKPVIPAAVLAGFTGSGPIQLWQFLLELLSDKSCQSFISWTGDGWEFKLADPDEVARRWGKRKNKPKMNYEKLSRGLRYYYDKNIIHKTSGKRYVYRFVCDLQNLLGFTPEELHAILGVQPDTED
How it was run: as §1

[18] = target: T12, SPDEF (Homo sapiens, UniProt O95238 1-335)
T12 sequence: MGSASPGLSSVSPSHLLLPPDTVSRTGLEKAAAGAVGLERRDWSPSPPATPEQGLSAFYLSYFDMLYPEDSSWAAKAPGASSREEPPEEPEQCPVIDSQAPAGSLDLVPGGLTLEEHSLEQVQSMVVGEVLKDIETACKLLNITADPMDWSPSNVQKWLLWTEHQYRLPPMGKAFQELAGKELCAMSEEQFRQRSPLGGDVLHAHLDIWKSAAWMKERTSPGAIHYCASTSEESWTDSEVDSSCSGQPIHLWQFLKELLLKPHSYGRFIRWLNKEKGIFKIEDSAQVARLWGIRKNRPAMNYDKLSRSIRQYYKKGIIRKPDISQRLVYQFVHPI
How it was run: as §1

[19] = target: T13, ETV3 (Homo sapiens, UniProt P41162-2 1-143)
T13 sequence: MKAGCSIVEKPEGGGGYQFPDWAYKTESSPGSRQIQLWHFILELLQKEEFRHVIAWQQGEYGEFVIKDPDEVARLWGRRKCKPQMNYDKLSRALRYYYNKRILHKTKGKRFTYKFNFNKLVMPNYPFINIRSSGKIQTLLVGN
How it was run: as §1

Row | Sequence | binding signal [1] | binding signal [2] | binding signal [3] | binding signal [4] | binding signal [5] | binding signal [6] | binding signal [7] | binding signal [8] | binding signal [9] | binding signal [10] | binding signal [11] | binding signal [12] | binding signal [13] | binding signal [14] | binding signal [15] | binding signal [16] | binding signal [17] | binding signal [18] | binding signal [19]
1 | CGCGTA | 1.01 fold enrichment (6-mer frequency, TF over GST control) | 1.05 fold enrichment (6-mer frequency, TF over GST control) | 1 fold enrichment (6-mer frequency, TF over GST control) | 1.08 fold enrichment (6-mer frequency, TF over GST control) | 1.07 fold enrichment (6-mer frequency, TF over GST control) | 1.03 fold enrichment (6-mer frequency, TF over GST control) | 1.01 fold enrichment (6-mer frequency, TF over GST control) | 1.07 fold enrichment (6-mer frequency, TF over GST control) | 1.01 fold enrichment (6-mer frequency, TF over GST control) | – | – | – | – | – | – | – | – | – | –
2 | ACCGGC | 1.12 fold enrichment (6-mer frequency, TF over GST control) | 1.3 fold enrichment (6-mer frequency, TF over GST control) | 1.1 fold enrichment (6-mer frequency, TF over GST control) | 1.03 fold enrichment (6-mer frequency, TF over GST control) | 1.1 fold enrichment (6-mer frequency, TF over GST control) | – | 1.21 fold enrichment (6-mer frequency, TF over GST control) | 1.06 fold enrichment (6-mer frequency, TF over GST control) | 1.31 fold enrichment (6-mer frequency, TF over GST control) | 1.08 fold enrichment (6-mer frequency, TF over GST control) | 1.13 fold enrichment (6-mer frequency, TF over GST control) | 1.19 fold enrichment (6-mer frequency, TF over GST control) | 1.12 fold enrichment (6-mer frequency, TF over GST control) | 1.14 fold enrichment (6-mer frequency, TF over GST control) | 1.21 fold enrichment (6-mer frequency, TF over GST control) | 1.23 fold enrichment (6-mer frequency, TF over GST control) | 1.17 fold enrichment (6-mer frequency, TF over GST control) | 1.05 fold enrichment (6-mer frequency, TF over GST control) | 1.15 fold enrichment (6-mer frequency, TF over GST control)
